dFosB act-1: mouse delta FosB homodimer activation; actives 0.99% (n = 340,000); activation, % at 25 µM; AID 493131; purified delta FosB, TAMRA-CDK5 oligo fluorescence polarization; percent of positive-control signal above neutral wells;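 active = mean activation above about 17%, with every replicate also reaching it, limit read from the data, passing the limit was not always enough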
Target sequence (P13346 whole entry, looked up): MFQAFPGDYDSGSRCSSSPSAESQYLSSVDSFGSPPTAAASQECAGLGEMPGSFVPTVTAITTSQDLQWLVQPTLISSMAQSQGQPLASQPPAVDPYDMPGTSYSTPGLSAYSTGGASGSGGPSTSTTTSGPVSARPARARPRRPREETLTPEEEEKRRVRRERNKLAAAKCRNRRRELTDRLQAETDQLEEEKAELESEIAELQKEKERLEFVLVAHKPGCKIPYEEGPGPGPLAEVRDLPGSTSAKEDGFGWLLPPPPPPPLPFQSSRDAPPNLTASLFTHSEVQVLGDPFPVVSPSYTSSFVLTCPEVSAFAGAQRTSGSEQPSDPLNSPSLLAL
NALP1 inh: inhibitors of NALP1 inflammasome in yeast; S. cerevisiae NALP1/ASC/caspase-1 growth, X-gal OD620, 72 h; actives 0.61% (n = 280,000); inhibition, % at 10 µM; AID 2071; in the data active = inhibition mostly above about 24%, no sharp cut-off; inactive = mostly below about 32%
EBNA-1 inhibitor: blocks EBNA-1 binding to DNA. EBNA-1 DNA binding, fluorescence polarization. inhibition, % at 14.8 µM. actives 0.34% (n = 300,000); in the data active = inhibition above about 28%
NLRP3 yeast inh: NALP3 inhibition in yeast | Yeast reconstituted NLRP3/ASC/caspase-1, beta-gal luminescence, 24 h | inhibition, % at 10 µM | actives 0.39% (n = 330,000) | AID 2825;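 active = inhibition of 50% or more; inactive = inhibition below 50%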
PolyA inh: yeast polyadenylation inhibition; S. cerevisiae SKY197-pL101 polyadenylation reporter, beta-gal luminescence; efflux-impaired pdr1/pdr3 knockout yeast; score 100 = 6 SD above DMSO; activity score, % at 12 µM; actives 0.02% (n = 300,000); AID 1875;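 active = lowest replicate activity score at least 50, where 100 means six control SD above control mean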;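 also: yeast exposed to compound for 9 h at 30 °C; higher score means more reporter readthrough which indicates perturbed polyadenylation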
ZTA DNA inh: ZTA (EBV) inhibition in EBNA-1 counter-screen. P03206. ZTA-DNA binding, fluorescence polarization. inhibition, % at 11 µM. actives 0.15% (n = 320,000). AID 2234; in the data active = inhibition above about 33%
Target sequence (P03206 whole entry, looked up): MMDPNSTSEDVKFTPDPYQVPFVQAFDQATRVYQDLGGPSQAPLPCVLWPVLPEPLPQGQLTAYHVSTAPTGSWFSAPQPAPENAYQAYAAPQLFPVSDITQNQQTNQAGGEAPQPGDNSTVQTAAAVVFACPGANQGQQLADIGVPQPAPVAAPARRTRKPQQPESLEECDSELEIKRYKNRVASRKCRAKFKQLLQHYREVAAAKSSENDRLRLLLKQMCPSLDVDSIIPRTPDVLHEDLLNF
dFosB act-2: activators of mouse delta FosB homodimer DNA binding; shares compounds with dFosB act-1; purified delta FosB, TAMRA-CDK5 oligo fluorescence polarization; normalised: neutral wells 0, positive control 100; activation, % at 24.9 µM; 2,400 tested, under 10 active;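 active = highest replicate activation at or above 34% and every replicate reaching that threshold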;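 also: higher polarization means more probe DNA bound by delta FosB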
Large screens that a line does not name were inactive (follow-up assays come after a bar, where shown). A selection: hits, their analogues and other compounds. The true share with any hit is near 2.2%.

Cc1ccc(NC(=O)CN(C)S(=O)(=O)c2cccc3cccnc23)cc1	none
O=C(N/N=C/c1ccc(OC(=O)c2cccs2)cc1)c1ccc(F)cc1	dFosB act-1 33 | dFosB act-2 inactive
COC(=O)c1ccccc1NC(=O)CSc1nnnn1-c1ccc(C)cc1C	dFosB act-1 30.9 | dFosB act-2 inactive
CN=C(NC1CCCCC1)c1ccc([N+](=O)[O-])cc1	none
Cc1ccc(C(=O)Nc2nc(C)c(C(=O)Nc3ccc4c(c3)CCC4)s2)cc1	dFosB act-1 21 | dFosB act-2 inactive
CN1CCS/C1=C\C=C1/SC(=S)N(CC(=O)O)C1=O	none (no result: EBNA-1 inhibitor, NLRP3 yeast inh, ZTA DNA inh)
O=C(Nc1ccccc1C(=O)O)c1cc(S(=O)(=O)Nc2ccccc2)ccc1Cl	none
CC(C)c1ccc(NC2CCCN(C(=O)c3cccs3)C2)cc1 (configuration not stated)	none
CN1CCN(CC(O)Cn2c3ccccc3c3ccccc32)CC1 (configuration not stated)	none
Cc1ccccc1-n1nnnc1SCC(=O)NNC(=O)c1ccc(NC(=O)CC#N)cc1	dFosB act-1 47.4 (no result: NALP1 inh, EBNA-1 inhibitor, PolyA inh) | dFosB act-2 inactive
O=C(Nc1cc(Cl)ccc1-n1cncn1)c1ccc(Br)o1	dFosB act-1 36 (no result: NALP1 inh) | dFosB act-2 inactive
CCOc1ccccc1C(=O)NCC(=O)OCC(=O)c1ccc2c(c1)OCCO2	dFosB act-1 18 | dFosB act-2 inactive
COc1ccc(C(=O)Nc2nnc(SCC(=O)NC3CC3)s2)cc1	dFosB act-1 22 | dFosB act-2 inactive
O=C(Nc1ccccc1)c1nc[nH]c1C(=O)NCCNC(=O)c1[nH]cnc1C(=O)Nc1ccccc1	dFosB act-1 36.7 (no result: NALP1 inh, EBNA-1 inhibitor, PolyA inh, ZTA DNA inh) | dFosB act-2 inactive
CC(C)C[C@H](NC(=O)[C@@H]1Cc2ccccc2CN1)C(=O)Nc1ccc(C(C)C)cc1	dFosB act-1 23 | dFosB act-2 inactive
CCCCCCSc1ccc([C@@H]2[C@@H]3C(=O)N(C)C(=O)[C@@H]3[C@]3(C(=O)OC)CCCCN23)cc1	none (no result: NALP1 inh, EBNA-1 inhibitor, PolyA inh, ZTA DNA inh)
CSc1ccc(/C=C/C(=O)OCC(=O)c2ccc[nH]2)cc1	dFosB act-1 22 (no result: NALP1 inh, EBNA-1 inhibitor, PolyA inh) | dFosB act-2 inactive
COc1ccc2sc(N(CCCN(C)C)C(=O)c3ccc(S(=O)(=O)N4CCCC4)cc3)nc2c1	none (no result: NALP1 inh)
Cc1cc(C(=O)CSc2nnc(NCc3ccccc3)s2)c(C)n1C	none
C/C(=N\Nc1nc2ccccc2[nH]1)c1ccc2c(c1)OCO2	dFosB act-1 27 | dFosB act-2 inactive
CCN(C(=O)COC(=O)/C=C/c1ccc(OC)c(OC)c1)c1c(N)n(Cc2ccccc2)c(=O)[nH]c1=O	dFosB act-1 19.9 (no result: NALP1 inh, EBNA-1 inhibitor, NLRP3 yeast inh, PolyA inh, ZTA DNA inh) | dFosB act-2 inactive
COc1ccc(Cn2c(C)c(C)c(C#N)c2NC(=O)Nc2cccc(C)c2)cc1	dFosB act-1 62.8 | dFosB act-2 inactive
O=C(CSc1ncnc2c1oc1ccccc12)Nc1nc2ccccc2s1	dFosB act-1 33 | dFosB act-2 inactive
CCOc1ccccc1N(CC(=O)NCc1ccco1)C(=O)CCC(=O)Nc1nccs1	none
CCN(CC)CCN(C(=O)CCS(=O)(=O)c1ccccc1)c1nc2cc(OC)c(OC)cc2s1	none
O=C(N/N=C\c1cccnc1)c1cc(-c2ccc(Cl)s2)[nH]n1	dFosB act-1 32.9 | dFosB act-2 inactive
CCOC(=O)c1ccc(NC(=O)C(=O)NCc2ccc(/C=C(/C#N)C(=O)NCCOC)o2)cc1	dFosB act-1 23 | dFosB act-2 inactive
O=C(Nc1nc(-c2ccc(Cl)s2)cs1)c1ccco1	none
Cc1cccc(Nc2nnc(SCC(=O)NC3CCCc4ccccc43)s2)c1 (configuration not stated)	dFosB act-1 21.2 | dFosB act-2 inactive
CN(C)CCCNc1ncnc2sc(-c3ccccc3)cc12	dFosB act-1 27 (no result: NALP1 inh) | dFosB act-2 inactive
COc1cccc(Nc2nc(N)c([N+](=O)[O-])c(NCc3ccccc3)n2)c1	dFosB act-1 51 | dFosB act-2 inactive
CC(Sc1ncn[nH]1)C(=O)Nc1ccc(Cl)cn1 (configuration not stated)	none (no result: NALP1 inh)
COc1ccc(-c2noc(CCC(=O)NCc3cc(Br)ccc3OC)n2)cc1	none
CC(=C/c1ccco1)/C=N/NC(=O)c1nnn(-c2nonc2N)c1CN(C)C	none
CCOc1ccc(CCN2C(=S)N([C@@H](Cc3ccc(O)cc3)CN3CCCC3CN3C(=S)NC[C@@H]3Cc3ccc(O)cc3)C[C@@H]2CC(C)C)cc1 (some centres not stated)	dFosB act-1 88 (no result: NALP1 inh, EBNA-1 inhibitor, NLRP3 yeast inh, PolyA inh, ZTA DNA inh) | dFosB act-2 inactive
Cc1nn(CC(=O)Nc2ccc(Cl)cc2Cl)c(=O)c2ccccc12	none
CC(=O)Nc1ccc2[nH]c3ccccc3c2c1	none
CC(C)(CNC(=O)c1cccc(S(=O)(=O)Nc2ccc(SC(F)F)cc2)c1)N1CCOCC1	none (no result: NALP1 inh, EBNA-1 inhibitor, NLRP3 yeast inh, PolyA inh, ZTA DNA inh)
COc1ccc(Br)cc1-c1noc(-c2ccccc2)n1	dFosB act-1 27 | dFosB act-2 inconclusive
O=C(N/N=C/c1cccc2ccccc12)c1cc2ccccc2o1	dFosB act-1 20 (no result: EBNA-1 inhibitor, ZTA DNA inh) | dFosB act-2 inactive
NC(=O)C1CCN(CC(=O)NC2CCCc3ccccc32)CC1 (configuration not stated)	none
Cc1cccc(COc2ccc(/C=N/NC(=O)c3nnn(-c4nonc4N)c3COc3ccc(F)cc3)cc2)c1	dFosB act-1 27 (no result: NALP1 inh) | dFosB act-2 inactive
CC(C)CCNC(=O)c1ccc(-n2cnc3cccnc32)cc1	none
CN1/C(=C\C(=O)CSc2nnc(NCc3ccccc3)s2)C(C)(C)c2ccccc21	dFosB act-1 22.6 | dFosB act-2 inactive
O=S(=O)(Nc1nc2ccccc2s1)c1ccc(Cl)nc1	none
O=c1c2ccccc2nc(SCc2ccccc2)n1Cc1ccco1	none
COc1ccc(/C=N/NC(=O)c2ccccc2NC(=O)c2ccco2)c(OC)c1	dFosB act-1 84 (no result: NALP1 inh) | dFosB act-2 inactive
O=C(CCn1c(=O)c2cccn2c2cccnc21)NCc1cccc(Cl)c1	dFosB act-1 21 | dFosB act-2 inactive
Cc1cc(N/N=C/c2cccc(Cl)c2)nc(NCc2ccccc2)n1	dFosB act-1 41.0 | dFosB act-2 inactive
COc1ccc2nc(NC(=O)Cn3cnc4ccccc4c3=O)sc2c1	dFosB act-1 30.8 (no result: NALP1 inh) | dFosB act-2 inactive
CCc1ccc2nc(SCC(=O)Nc3nnc(C)s3)c(C)cc2c1	none
NC(=O)c1ncn([C@@H]2O[C@H](CNCc3ccc(-c4cc(C(F)(F)F)ccc4Cl)o3)[C@@H](O)[C@H]2O)n1	none (no result: NALP1 inh, EBNA-1 inhibitor, NLRP3 yeast inh, PolyA inh, ZTA DNA inh)
Cc1ccc(NC(=O)[C@H](NC(=O)[C@@H]2Cc3ccccc3CN2)c2ccccc2)c(C)c1	none

Bioassay records (PubChem)
